Experimental data: PubChem BioAssay AID493085 (Broad Institute, 2011)
In all, about 2,400 compounds went through this assay and about 360 (15%) were called active. About 5% were inconclusive and are not listed.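 How the source made its calls: active means falling-signal curve with half-maximal concentration at or below ten times the top tested dose; inconclusive means flat fit at 30 to 70% inhibition, or poor fit; inactive means signal rise, flat within 30%, or potency beyond limit.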 These entries were drawn from the full list. Entries with a potency or affinity are not part of this list.

Test: dox-induced RFP signal loss in R4-3T3 cells – cell-based, NIH3T3 R4, HSE-GFP and Tet-On RFP, cherry-pick, set 3, dose response (AID 493085);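 further: cells heat shocked 2 h at 42 °C with doxycycline to induce reporters; 0% = neutral control wells and -100% = didemnin B control at 400 nM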
Conditions: NIH3T3 R4 HSE-GFP/Tet-RFP reporter, fluorescence, 48 h; series mostly up to 19.5 µM; activity change, negative = inhibition: at the top concentration

Activity change, negative = inhibition, inactive:
Cc1ccc(N(Cc2cc3ccc(C)cc3[nH]c2=O)C(=O)c2cccs2)cc1 -2.97%, CCOC(=O)N1CCC(Nc2ncnc3c2cnn3-c2ccc(Cl)cc2)CC1 12.7%, CC1CCCN(c2ncnc3c2cnn3-c2ccc(Cl)cc2)C1 (configuration not stated) -12.2%, c1ccc2c(Nc3nc(-c4ccncc4)nc4ccccc34)cccc2c1 4.7%, COc1cc(CCCN2CCNC[C@@H]2Cc2ccc(O)cc2)cc(OC)c1OC 15.6%, O=C(COC(=O)c1ccccc1-n1cnnn1)c1ccc(F)cc1 5.1%, COc1cccc(-n2c(N)c(-c3nc4ccccc4[nH]3)sc2=S)c1 -11.7%, COc1ccc(/C=C/C(=O)NC(=S)NCCc2ccc(OC)c(OC)c2)cc1 -0.406%, COc1ccc(CC(=O)Nc2cc(C)on2)cc1 6.1%, COc1ccc(Nc2nc(Nc3ccc(OC)cc3)nc(-n3[nH]c(=O)c(C)c3C)n2)cc1 8.07%, COc1ccccc1C(O)(C(=O)N(NC(C)=O)c1ccccc1)c1ccccc1OC -9.05%, Cc1cccc(-c2nnc(NC(=O)c3cccs3)s2)c1 -3.98%, Cc1c(C(=O)Nc2ccc(F)cc2)sc2ncn(CC(=O)N3CCCCC3)c(=O)c12 2.93%, O=C(Nc1cccc(S(=O)(=O)N2CCOCC2)c1)c1ccccn1 -1.87%, O=[N+]([O-])c1ccc(NCCOc2ccccc2Cl)nc1 -4.68%, O=[N+]([O-])c1cccc(-c2nnc(-c3ccccc3)o2)c1 -12.8%, O=C(c1cccs1)n1nc(-c2ccco2)nc1SCc1ccccc1 -5.18%, NNC(=O)c1ccc(O)cc1O 9.83%, COc1cc(=O)[nH]c(SCC(=O)Nc2nc3c(s2)CCCC3)n1 -0.723%, CN(C)CCNC(=O)c1cc2c(s1)-c1ccc(Cl)cc1SC2 14.3%, O=C(Nc1nncs1)c1ccc(F)c(S(=O)(=O)N2CCCCC2)c1 -13.1%, CCCCC(=O)Nc1cccc(NC(=O)c2cccc(Br)c2)c1 8.02%, O=C(Nc1nc(-c2cccs2)cs1)c1ccc(Cl)s1 -3.26%, Cc1ccc(-c2csc(NC(=O)c3ccc(S(=O)(=O)N4CCc5ccccc54)cc3)n2)cc1 -13.1%, COc1cc2c(cc1OC)C(C(=O)NC1CC1)C1c3ccccc3CCN1C2=O (configuration not stated) -14.3%, NC(=S)N/N=C/c1cc([N+](=O)[O-])ccc1OCCOc1ccccc1 16.2%, CCC(C)c1ccc(OCc2ccc(C(=O)O)o2)cc1 (configuration not stated) -8.68%, NS(=O)(=O)c1cccc(NC(=O)CNC(=O)CC23CC4CC(CC(C4)C2)C3)c1 -9.43%, CCOc1ccccc1C(=O)Nc1ccc(NC(=O)c2ccccc2)cc1 6.61%, Cc1cc(C(=O)COC(=O)c2ccco2)c(C)n1Cc1ccco1 0.924%, C=CCOc1ccn(C)c(=O)n1 0.171%, O=C1OC2(CCCCC2)OC(=O)C1=CNc1nccs1 -3.79%, Cc1ccc(C)c(N2CCN(CCN3CCCCC3)CC2)c1 -5.89%, Oc1ccccc1-c1nnc(-c2ccc(C(F)(F)F)cc2)o1 0.933%, COC(=O)C1=C(C)Nc2c(c(=O)n(C)c(=O)n2C)C1c1cccc(O)c1 (configuration not stated) -4.13%, CCC(=O)N1C(C(=O)N2CCCC2)CSC1c1ccc(OC)cc1 (configuration not stated) 20.6%, CNC(=O)Cn1nc(C)c2ccccc2c1=O 6.08%, O=C(CNC(=O)C12CC3CC(CC(C3)C1)C2)NCc1ccccc1 -1.98%, Cc1cc(C)cc(N(CC(=O)Nc2ccc(Br)cc2)S(=O)(=O)c2c(C)[nH]c(=O)[nH]c2=O)c1 3.96%, CCOc1ccccc1Nc1nnc(SCc2nnc(-c3cc(OC)c(OC)c(OC)c3)o2)s1 -1.36%, COc1ccc(-n2c(-c3cccc(OC)c3)nc(=S)c3c2CCCC3)cc1 -11.1%, COc1ccc(N2C(=O)C(C)(C)C2c2c(O)ccc3ccccc23)cc1 (configuration not stated) -9.55%
